Assay outcomes: PubChem, The Scripps Research Institute Molecular Screening Center
Most compounds without a hit are left out; they make up all but 4.1% or so of the library.
DAX1 inh-1 – DAX1 (NR0B1) inhibitors on StAR promoter, primary screen, cell-based, luminescence, SF-1 (NR5A1), full-length DAX-1 | HEK293T StAR-luciferase reporter, SF-1/DAX-1 repression relief | inhibition, % at 6.8 µM | 1.1% of 370,000 active;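 active = inhibition above the mean over all tested compounds plus 3 SD, cut at about 3.6% in these data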;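 note: higher inhibition means more luminescence from relief of DAX-1 repression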
hgDAF12 agonist – H. glycines DAF-12 receptor agonists, primary screen, cell-based, luminescence, HEK293, GAL4 fusion, UAS-luciferase; 1.8% of 370,000 active; HEK293 GAL4-hgDAF12 UAS-luciferase reporter, agonist luminescence; normalized to butyrate control; activation, % at 6.8 µM; AID 687014, 2013; Nuclear hormone receptor DAF-12 (Heterodera glycines), GAL4 fusion;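 active = activation above a cutoff set at the mean of all screened compounds plus 3 SD, cut at about 10% in these data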
ssDAF12 agonist – S. stercoralis DAF-12 nuclear receptor activators, primary screen, cell-based, luminescence, HEK293, GRIP1 co-expression, lit1-tk-luc; activation, % at 6.8 µM; HEK293 ssDAF-12/GRIP1 lit1-tk-luc reporter; % of 3 µM dafachronic acid response; 1% of 370,000 active; AID 652126, 2013; Nuclear hormone receptor DAF-12 (Strongyloides stercoralis);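 active = activation above the mean over all tested compounds plus 3 SD, cut at about 0.9% in these data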
hcDAF-12 act – H. contortus DAF-12 nuclear receptor activators, primary screen, cell-based, luminescence, HEK293, lit1-tk-luc reporter. HEK293 hcDAF-12 lit1-tk-luc reporter; 0% DMSO, 100% Δ7-dafachronic acid. activation, % at 6.8 µM. 1.4% of 370,000 active;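 active = activation above the mean of all tested compounds plus 3 SD, cut at about 5.5% in these data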
DAX1 inh-2 – DAX1 (NR0B1) inhibitors, primary screen, cell-based, HEK293, Gal4-DAX1, luciferase luminescence | Nuclear receptor subfamily 0 group B member 1 (Homo sapiens), P51843 | HEK293 Gal4-DAX1 luciferase reporter | inhibition, % at 6.75 µM | 0.99% of 340,000 active | AID 504766, 2011;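 active = inhibition above the mean over all tested compounds plus 3 SD, cut at about 4.2% in these data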;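 note: inhibition shows as a rise in luminescence from relieved DAX1 repression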
Target sequence (P51843 207-470 limits assumed): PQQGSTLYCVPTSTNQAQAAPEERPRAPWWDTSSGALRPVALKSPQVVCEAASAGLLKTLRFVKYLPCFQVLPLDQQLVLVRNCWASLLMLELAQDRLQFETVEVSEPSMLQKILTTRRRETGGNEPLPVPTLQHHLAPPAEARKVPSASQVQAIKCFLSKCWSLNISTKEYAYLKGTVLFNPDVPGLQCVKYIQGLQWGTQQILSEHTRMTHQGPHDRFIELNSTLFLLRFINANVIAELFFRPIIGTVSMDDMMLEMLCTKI
Numbers stand for hits.

Screening CCCCCc1ccc(-c2n[nH]c(=O)c3ccccc23)cc1 returned DAX1 inh-1 inactive, hgDAF12 agonist inactive, ssDAF12 agonist inactive and hcDAF-12 act inactive.
Screening O=C(O)CC/C(=N\NC(=O)c1ccncc1)c1ccccc1 returned DAX1 inh-1 inactive, hgDAF12 agonist inactive, ssDAF12 agonist inactive, hcDAF-12 act inactive and DAX1 inh-2 inactive.
For Cc1cccc(C(=O)Nc2ccc(N3CCN(S(C)(=O)=O)CC3)cc2)c1 the results were DAX1 inh-1 inactive, hgDAF12 agonist 11, ssDAF12 agonist inactive, hcDAF-12 act inactive and DAX1 inh-2 inactive.
NNC(=O)COc1cccc(C(F)(F)F)c1 was read as DAX1 inh-1 inactive, hgDAF12 agonist inactive, ssDAF12 agonist inactive, hcDAF-12 act inactive and DAX1 inh-2 inactive.
Screening COc1ccc(-c2ccc3c(n2)CCCN3S(=O)(=O)c2ccc(F)cc2)cc1 returned DAX1 inh-1 inactive, hgDAF12 agonist inactive, ssDAF12 agonist inactive and hcDAF-12 act inactive.
Screening CCn1c(CNC(=O)Cc2ccc(OC)cc2)nnc1SCC(=O)NC1CCCCC1 returned DAX1 inh-1 inactive, hgDAF12 agonist inactive, ssDAF12 agonist 1.0, hcDAF-12 act inactive and DAX1 inh-2 inactive.
C=CCn1c(SCC(=O)c2ccc(F)cc2)nnc1-c1ccc2c(c1)OCO2 was read as DAX1 inh-1 inactive, hgDAF12 agonist inactive, ssDAF12 agonist 1.3, hcDAF-12 act inactive and DAX1 inh-2 inactive.
`O=C(Nc1ccc(CN2CCOCC2)cc1)c1ccc2ccccc2c1` gave DAX1 inh-1 inactive, hgDAF12 agonist 13, ssDAF12 agonist inactive, hcDAF-12 act inactive and DAX1 inh-2 inactive.
For CCc1ccc2c(c1)/C(=N/N(C)C(=S)NC)C(=O)N2 the results were DAX1 inh-1 inactive, hgDAF12 agonist inactive, ssDAF12 agonist inactive, hcDAF-12 act 6.4 and DAX1 inh-2 inactive.
Screening O=C(Nc1ccc(F)cc1)N[C@H]1CC[C@H](CCNS(=O)(=O)c2cccc(Cl)c2)O[C@@H]1CO returned DAX1 inh-1 inactive, hgDAF12 agonist inactive, ssDAF12 agonist inactive and hcDAF-12 act inactive.
`COc1ccc(C2NN=C(c3ccc(C)cc3)S2)cc1` (centres undefined) gave DAX1 inh-1 inactive, hgDAF12 agonist inactive, ssDAF12 agonist inactive, hcDAF-12 act inactive and DAX1 inh-2 inactive.
For COc1cccc(C(=O)n2ccc3ccc(-c4ccc5ccn(Cc6ccccc6)c5c4)cc32)c1 the results were DAX1 inh-1 inactive, hgDAF12 agonist inactive, ssDAF12 agonist inactive and hcDAF-12 act inactive.
`O=C1CCCC(c2ccccc2)N1` (centres undefined) gave DAX1 inh-1 inactive, hgDAF12 agonist inactive, ssDAF12 agonist inactive, hcDAF-12 act inactive and DAX1 inh-2 5.2.
O=P(O)(Cc1ccccc1)Cc1ccccc1 was read as DAX1 inh-1 inactive, hgDAF12 agonist inactive, ssDAF12 agonist inactive, hcDAF-12 act inactive and DAX1 inh-2 inactive.
Screening Clc1ccc(-c2nnc(NC3=NCCCCC3)o2)cc1 returned DAX1 inh-1 inactive, hgDAF12 agonist inactive, ssDAF12 agonist inactive, hcDAF-12 act 6.1 and DAX1 inh-2 inactive.
For Cc1ccc2nc(NC(=O)C3CCCN(S(=O)(=O)c4cnc[nH]4)C3)sc2c1 (centres undefined) the results were DAX1 inh-1 inactive, hgDAF12 agonist inactive, ssDAF12 agonist inactive, hcDAF-12 act inactive and DAX1 inh-2 6.3.
For Cc1ccccc1Cn1nnc(-c2cccc(C(=O)O)c2)n1 the results were DAX1 inh-1 inactive, hgDAF12 agonist 12.2, ssDAF12 agonist inactive, hcDAF-12 act inactive and DAX1 inh-2 inactive.
For Nc1nc2ncccc2cc1C(=O)c1c[nH]c2ccccc12 the results were DAX1 inh-1 inactive, hgDAF12 agonist inactive, ssDAF12 agonist inactive and hcDAF-12 act inactive.
For Cc1cccc(C)c1NC(=O)C(C1CC1)n1c(=O)c(-c2ccco2)nc2ccccc21 (centres undefined) the results were DAX1 inh-1 inactive, hgDAF12 agonist inactive, ssDAF12 agonist inactive and hcDAF-12 act inactive.
